We go through five compounds from PubChem BioAssay.

Assay [1] is described as follows: small molecules captured by biotinylated probe aFSTL3 – biochemical, small-molecule microarray, fluorescence 635/667, stem cell growth factor project, primary screen (AID 1064).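 Note: measures binding of the biotinylated anti-FSTL3 antibody to printed compounds.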 The settings on record: higher = more signal.
The nature of assay [2]: binders from COS7 lysate, DM2A8 probe, primary screen, torsin A project, cell lysate, small-molecule microarray, fluorescence 635/667 (AID 1065). The settings on record: higher = more signal, COS7 lysate expressing mutant human TOR1A.
Assay [3] is described as follows: small molecules captured by biotinylated probe aFGF2 – biochemical, small-molecule microarray, fluorescence 635/667, stem cell growth factor project, primary screen (AID 1067).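 Note: measures binding of biotinylated aFGF2 protein to printed compounds on slides; z-score merges feature fluorescence and signal-to-noise across triplicate slides.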 The settings on record: higher = more signal.
Assay [4] in a line: small molecules captured by biotinylated probe aFGF10 – biochemical, small-molecule microarray, fluorescence 635/667, stem cell growth factor project, primary screen (AID 1071).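 Note: score merges 667 nm spot intensity and signal to noise from triplicate slides.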 The settings on record: higher = more signal.
Assay [5] deals with Neurogenic locus notch homolog protein 2 (Homo sapiens) (UniProt Q04721). As to the kind of experiment: small molecules binding Notch2 protein – biochemical, small-molecule microarray, 635 nm fluorescence, stem cell growth factors, primary screen (AID 1073). The settings on record: higher = more signal.
Chain of Neurogenic locus notch homolog protein 2 (Homo sapiens) (Q04721 whole entry, looked up, canonical isoform): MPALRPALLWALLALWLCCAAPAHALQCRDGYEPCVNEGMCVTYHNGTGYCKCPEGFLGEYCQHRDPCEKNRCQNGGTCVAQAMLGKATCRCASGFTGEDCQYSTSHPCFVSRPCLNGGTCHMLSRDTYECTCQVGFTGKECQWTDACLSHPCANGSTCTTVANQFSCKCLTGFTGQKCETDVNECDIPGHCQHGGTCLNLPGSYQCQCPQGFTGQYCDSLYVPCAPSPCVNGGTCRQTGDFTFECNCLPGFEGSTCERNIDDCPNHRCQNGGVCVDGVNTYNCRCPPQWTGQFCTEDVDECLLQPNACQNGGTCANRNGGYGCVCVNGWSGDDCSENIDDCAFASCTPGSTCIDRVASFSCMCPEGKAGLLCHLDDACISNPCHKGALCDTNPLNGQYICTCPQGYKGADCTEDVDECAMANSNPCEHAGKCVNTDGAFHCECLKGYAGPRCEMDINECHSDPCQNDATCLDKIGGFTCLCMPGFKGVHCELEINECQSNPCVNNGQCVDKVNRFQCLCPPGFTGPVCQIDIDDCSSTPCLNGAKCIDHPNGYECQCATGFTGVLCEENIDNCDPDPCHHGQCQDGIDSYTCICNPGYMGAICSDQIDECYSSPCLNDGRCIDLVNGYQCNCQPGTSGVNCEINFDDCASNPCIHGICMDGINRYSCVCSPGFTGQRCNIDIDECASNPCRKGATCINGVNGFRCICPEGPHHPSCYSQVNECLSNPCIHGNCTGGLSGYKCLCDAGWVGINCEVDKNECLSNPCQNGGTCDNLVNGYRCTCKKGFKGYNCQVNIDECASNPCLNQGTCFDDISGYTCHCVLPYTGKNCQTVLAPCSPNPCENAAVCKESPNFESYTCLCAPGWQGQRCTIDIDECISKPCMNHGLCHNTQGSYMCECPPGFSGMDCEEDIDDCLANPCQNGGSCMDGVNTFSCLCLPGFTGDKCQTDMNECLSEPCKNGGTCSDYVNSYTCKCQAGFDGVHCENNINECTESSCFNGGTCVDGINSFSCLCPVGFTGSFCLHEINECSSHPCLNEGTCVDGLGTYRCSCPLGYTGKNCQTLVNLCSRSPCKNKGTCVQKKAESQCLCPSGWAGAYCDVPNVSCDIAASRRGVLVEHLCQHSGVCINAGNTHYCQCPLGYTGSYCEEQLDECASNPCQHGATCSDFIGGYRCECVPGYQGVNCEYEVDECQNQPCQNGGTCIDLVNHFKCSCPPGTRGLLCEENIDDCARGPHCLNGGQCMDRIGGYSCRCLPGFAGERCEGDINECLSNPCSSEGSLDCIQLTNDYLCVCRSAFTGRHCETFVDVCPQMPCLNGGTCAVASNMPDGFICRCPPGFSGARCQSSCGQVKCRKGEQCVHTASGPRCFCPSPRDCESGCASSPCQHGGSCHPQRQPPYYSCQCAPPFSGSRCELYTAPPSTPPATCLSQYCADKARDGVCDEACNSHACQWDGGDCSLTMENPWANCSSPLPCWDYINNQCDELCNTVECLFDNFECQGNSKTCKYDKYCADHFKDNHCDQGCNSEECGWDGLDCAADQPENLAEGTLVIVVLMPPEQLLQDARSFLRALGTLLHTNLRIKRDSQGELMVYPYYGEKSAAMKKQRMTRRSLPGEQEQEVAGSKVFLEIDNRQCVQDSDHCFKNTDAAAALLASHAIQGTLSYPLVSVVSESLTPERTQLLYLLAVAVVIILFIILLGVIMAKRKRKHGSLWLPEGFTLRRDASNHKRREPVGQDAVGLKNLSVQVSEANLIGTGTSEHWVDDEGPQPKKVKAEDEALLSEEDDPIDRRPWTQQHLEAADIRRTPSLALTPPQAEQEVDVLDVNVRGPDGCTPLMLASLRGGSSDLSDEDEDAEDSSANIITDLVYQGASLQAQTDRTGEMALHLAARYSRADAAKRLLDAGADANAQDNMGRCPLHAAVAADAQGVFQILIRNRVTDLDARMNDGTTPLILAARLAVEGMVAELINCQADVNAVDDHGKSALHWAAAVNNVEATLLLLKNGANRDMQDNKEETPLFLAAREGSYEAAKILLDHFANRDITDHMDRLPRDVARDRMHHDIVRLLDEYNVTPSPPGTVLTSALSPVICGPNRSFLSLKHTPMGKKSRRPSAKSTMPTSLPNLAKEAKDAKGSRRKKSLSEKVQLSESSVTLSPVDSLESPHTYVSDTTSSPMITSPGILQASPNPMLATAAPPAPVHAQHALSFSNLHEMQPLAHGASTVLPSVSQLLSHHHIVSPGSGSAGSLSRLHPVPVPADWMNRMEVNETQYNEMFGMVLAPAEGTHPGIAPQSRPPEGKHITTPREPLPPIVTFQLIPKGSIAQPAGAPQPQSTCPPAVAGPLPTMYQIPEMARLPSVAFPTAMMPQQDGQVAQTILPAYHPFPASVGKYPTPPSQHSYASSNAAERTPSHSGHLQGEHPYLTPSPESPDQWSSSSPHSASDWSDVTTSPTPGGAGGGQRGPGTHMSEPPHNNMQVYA
For assay [6], the target named is Pro-neuregulin-1, membrane-bound isoform (Homo sapiens) (UniProt Q02297). As to the kind of experiment: small molecules binding neuregulin-1 protein – biochemical, small-molecule microarray, fluorescence 635/667, psychiatric disease protein project, primary screen (AID 1075).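 Note: score combines 667 nm spot fluorescence with signal to noise.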 The settings on record: NRG1 binding, 635 nm fluorescence, higher = more signal.
Chain of Pro-neuregulin-1, membrane-bound isoform (Homo sapiens) (Q02297 whole entry, looked up, the tested form may be a part, canonical isoform): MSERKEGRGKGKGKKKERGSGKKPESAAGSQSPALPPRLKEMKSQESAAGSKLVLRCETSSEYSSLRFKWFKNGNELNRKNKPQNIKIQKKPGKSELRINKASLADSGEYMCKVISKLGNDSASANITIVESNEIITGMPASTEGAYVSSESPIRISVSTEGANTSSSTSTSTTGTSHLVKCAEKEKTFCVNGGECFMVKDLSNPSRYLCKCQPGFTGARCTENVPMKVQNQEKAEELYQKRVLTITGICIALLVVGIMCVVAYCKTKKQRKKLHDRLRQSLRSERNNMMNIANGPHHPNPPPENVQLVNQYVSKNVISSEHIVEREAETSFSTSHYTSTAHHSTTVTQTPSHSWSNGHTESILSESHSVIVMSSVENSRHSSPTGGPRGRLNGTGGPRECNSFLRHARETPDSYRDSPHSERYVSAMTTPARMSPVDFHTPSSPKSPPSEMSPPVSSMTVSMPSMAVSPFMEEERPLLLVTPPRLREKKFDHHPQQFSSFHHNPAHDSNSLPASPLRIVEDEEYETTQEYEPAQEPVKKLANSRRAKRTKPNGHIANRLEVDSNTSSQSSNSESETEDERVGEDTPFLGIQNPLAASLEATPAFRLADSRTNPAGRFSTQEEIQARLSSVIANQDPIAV
The test system of assay [7] is Neuregulin-1 EGF-like domain. As to the kind of experiment: small molecules binding NRG1 EGF domain – biochemical, small-molecule microarray, 635 nm fluorescence, primary screen (AID 1081).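 Note: binding of the protein to compounds printed on small-molecule microarray slides.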 The settings on record: higher = more signal.
Assay [8] can be described thus: FRG1 expression reporter modulators in myotubes – cell-based, C2C12 myotubes, firefly/Renilla luciferase, luminescence, FRG1 inhibition for FSHD, primary screen (AID 1084). The settings on record: FRG1 promoter luciferase, higher = more signal, called active from +8 up or from −8 down.
Assay [9] is described as follows: small molecules captured by biotinylated probe aFST – biochemical, small-molecule microarray, fluorescence 635/667, stem cell growth factor project, primary screen (AID 1086).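 Note: score merges 667 nm fluorescence with signal-to-noise of each printed compound spot.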 The settings on record: higher = more signal.
Assay [10] is described as follows: binders of probe aHhip on microarray, primary screen, stem cell growth factor project, biochemical, small-molecule microarray, fluorescence 635/667 (AID 1087).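 Note: score merges spot fluorescence at 667nm with spot signal to noise ratio.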 The settings on record: higher = more signal.
Assay [11] has as its system PRMT1 (protein arginine N-methyltransferase 1). Description: small molecules binding arginine methyltransferase PRMT1 – biochemical, small-molecule microarray, 635 nm fluorescence, primary screen (AID 1088).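 Note: binding of Prmt1 protein to compounds spotted on small-molecule microarray slides.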 The settings on record: higher = more signal.
Assay [12] in a line: growth effects on S. cerevisiae YJM789 – YJM789 clinical isolate, OD600, 24 h, basal, primary screen (AID 1089).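 Note: growth of clinical yeast isolate S. cerevisiae YJM 789 seeded 1000 cells per well; test concentration not given here.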 The settings on record: higher = more signal, called active from +8 up or from −8 down.
Assay [13] can be described thus: S. pombe growth modifiers, basal conditions – strain 972, OD600, 24 h, no modulator, primary screen (AID 1090).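 Note: basal condition with compound alone and no growth modifier present; test concentration not given here.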 The settings on record: S. pombe 972 growth, higher = more signal, called active from +8 up or from −8 down.
A short description of assay [14]: budding yeast growth modifiers under rapamycin – strain BY4716, OD600, 96 h, primary screen (AID 1091). Note: test concentration not given here. The settings on record: S. cerevisiae BY4716 + rapamycin, higher = more signal, called active from +8 up or from −8 down.
Assay [15] has as its target Torsin-1A-interacting protein 2 (Homo sapiens) (UniProt Q8NFQ8). Description: small molecules binding lysate-expressed LULL1 – cell lysate, human LULL1 lysate, 635/667 nm fluorescence, primary screen (AID 1092).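 Note: probe is lysate of COS7 cells overexpressing human LULL1; score merges per-feature 667 nm fluorescence with signal-to-noise.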 The settings on record: small-molecule microarray, hLULL1 lysate binding, 635 nm fluorescence; higher = more signal.
Assay [16] is described as follows: optical density change of DRC41 E. coli – strain DRC41, OD650, 24 h, E. coli filamentation project, primary screen (AID 1093).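 Note: MC1000 strain lacking acrAB efflux and sulA so SOS filamentation is blocked; test concentration not given here.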 The settings on record: E. coli DRC41 growth, higher = more signal, called active from +8 up or from −8 down.
Assay [17] can be described thus: probe aLefty2 binding to arrayed compounds – biochemical, biotinylated probe, 635/667 nm fluorescence, primary screen (AID 1094).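 Note: score merges spot fluorescence near 667 nm with spot signal-to-noise ratio.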 The settings on record: small-molecule microarray, higher = more signal.
For assay [18], the system named is Noggin (protein binding on small-molecule microarray). As to the kind of experiment: small molecules binding Noggin protein – biochemical, 635/667 nm fluorescence, primary screen (AID 1095).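 Note: score merges 667 nm feature fluorescence with signal to noise over triplicate slides.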 The settings on record: 635 nm fluorescence, higher = more signal.
Assay [19] deals with Neurogenic locus notch homolog protein 3 (Homo sapiens) (UniProt Q9UM47). As to the kind of experiment: small molecules binding NOTCH3 protein – biochemical, 635/667 nm fluorescence, primary screen (AID 1096). The settings on record: small-molecule microarray, 635 nm fluorescence, higher = more signal.
The nature of assay [20]: probe aEGFR binding to arrayed compounds – biochemical, biotinylated probe, 635/667 nm fluorescence, primary screen (AID 1097).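 Note: probe is a biotinylated anti-EGFR antibody binding compounds printed on slides; score combines fluorescence near 667 nm and signal to noise of each spot.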 The settings on record: small-molecule microarray, higher = more signal.

Structures are written as SMILES. Activity calls are given as the source filed them.

Chain of Torsin-1A-interacting protein 2 (Homo sapiens) (Q8NFQ8 whole entry, looked up): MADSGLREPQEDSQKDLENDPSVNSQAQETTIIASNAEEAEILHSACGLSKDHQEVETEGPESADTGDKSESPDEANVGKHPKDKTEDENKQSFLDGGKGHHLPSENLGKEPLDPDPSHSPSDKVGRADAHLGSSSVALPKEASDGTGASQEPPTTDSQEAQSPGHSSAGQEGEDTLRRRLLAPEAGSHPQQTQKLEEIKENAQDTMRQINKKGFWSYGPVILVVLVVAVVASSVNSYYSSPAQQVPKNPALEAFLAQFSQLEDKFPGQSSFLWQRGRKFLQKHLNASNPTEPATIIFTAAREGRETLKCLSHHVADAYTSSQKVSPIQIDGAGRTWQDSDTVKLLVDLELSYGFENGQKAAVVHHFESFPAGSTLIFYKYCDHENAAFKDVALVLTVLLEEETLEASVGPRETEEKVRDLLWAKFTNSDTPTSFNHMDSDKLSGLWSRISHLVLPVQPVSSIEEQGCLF

`CCCC[C@@H]1C[C@H]1[C@@H](NC(=O)c1ccc(-c2ccccc2)cc1)c1ccc(-c2ccccc2)cc1`: the composite z-score in assay [1] is -0.129; in assay [2], 0.0257; in assay [3], 0.702; in assay [4] it was 0.711; in assay [5], 0.286; in [6], 0.0352. Besides, the composite z-score was 0.217 in [7]; 0.0469 in assay [9]; 0.107 in assay [10]; 0.407 in assay [11]; 0.983 in assay [15]; -0.0986 in assay [17]. For the same compound, the values for the composite z-score in assay [18], in assay [19] and in assay [20] were 0.677, 1 and -0.109, respectively. Also, the z-score in [8] was -1.11 (inactive); in assay [12] it was -0.38 (inactive); in assay [13] it was -6.62 (inactive); in assay [14] it was -2.47 (inactive); in assay [16] it was -1.08 (inactive).
For the compound `CC(C)NC(=O)[C@@]1(Cc2ccccc2I)c2ccccc2C(=O)N(Cc2ccccc2)[C@H]1c1ccc(CO)cc1`, the composite z-score is 0.0478 in [1]; 0.613 in [2]; -0.017 in assay [3]; 0.554 in [4]; 0.787 in [5]; 1.38 in assay [6]. In addition, the composite z-score in [7] is 0.986; in [9], 0.612; in assay [10], 0.0401; in assay [11] it was 1.53; in assay [15], 2.91; in assay [17], -0.0354. The results for the composite z-score in [18], in assay [19] and in assay [20] were 1.04, 1.09 and -0.0605, respectively. The z-score in [8] was -2.91 (inactive); in assay [12], -0.805 (inactive); in assay [13], -1.5 (inactive); in [14], -0.291 (inactive); in [16] it was -0.408 (inactive).
For the compound `COc1ccc(C(O)C2C=CC3C(=O)N(C)C(=O)C3N2Nc2ccccc2)cc1OCc1ccccc1` (stereo not given), the composite z-score worked out at 0.008 in [1]; 0.174 in assay [2]; 0.0258 in assay [3]; 0.386 in assay [4]; 1.28 in assay [5]; 1.94 in assay [6]. Besides, the composite z-score in [7] is 1.31; in assay [9], 0.346; in [10] it was 0.208; in assay [11], 1.49; in [15], 3.41; in assay [17], 0.287. Moreover, the results for the composite z-score in [18], in [19] and in [20] were 0.102, 0.742 and 0.0099, respectively. Besides, the z-score in [8] was -1.1 (inactive); in [12], -4.02 (inactive); in [13], 1.11 (inactive); in assay [14], 0.317 (inactive); in assay [16] it was -1.2 (inactive).
Regarding `CCCCC=C[C@@H](NC(=O)c1ccc(C(=O)OC)cc1)c1ccccc1`, the composite z-score is 0.026 in assay [1]; 0.0108 in assay [2]; -0.116 in [3]; 0.213 in assay [4]; 1.31 in assay [5]; 0.919 in assay [6]. Besides, the composite z-score in assay [7] is 0.903; in [9] it was 0.474; in assay [10], -0.189; in assay [11], 1.29; in [15] it was 2.46; in [17] it was 0.145. Further, the composite z-score in assay [18] was 0.454; in assay [19] it was 1.02; in assay [20] it was -0.0936. Besides, the z-score in [8] was 1.86 (inactive); in assay [12] it was -0.381 (inactive); in assay [13], -1.22 (inactive); in assay [14], 0.771 (inactive); in assay [16], -0.894 (inactive).
As to `CCOC(=O)C[C@H]1[C@H](OC(=O)c2ccc(-c3ccccc3)cc2)[C@@H](NC(=O)c2ccc3ccccc3c2)c2cc(OCCCO)ccc2N1C(=O)Cc1ccc(OC)cc1`, the composite z-score is -0.325 in assay [1]; 0.228 in [2]; 0.0325 in [3]; 0.0493 in assay [4]; 0.425 in [5]; 0.15 in assay [6]. In addition, the composite z-score in assay [7] is -0.733; in [9] it was 0.628; in assay [10] it was -0.134; in [11], 0.265; in assay [15], 0.948; in assay [17], -0.124. In addition, the figures for the composite z-score in assay [18], in assay [19] and in assay [20] were -0.205, -0.209 and -0.128, respectively. The z-score in assay [8] was 1.21 (inactive); in assay [12] it was -1.32 (inactive); in assay [13], 0.636 (inactive); in [14] it was -0.115 (inactive); in [16], 0.0672 (inactive).
